# According to the OligoGym collection:
# Tests used:
# Test in all cases: pooled miR-30 sensor sort-seq; sequence = guide strand
# Conditions in all cases: shRNA
# CYLC1 = target: CYLC1
# CYP20A1 = target: CYP20A1
# CYP2E1 = target: CYP2E1
# CYP4A22 = target: CYP4A22
# CYP4A11 = target: CYP4A11
# Also: reference of the scale not given here.
sequence,measurement,setting,value
TTGAATCTTTCTTAGCATCCTT,sensor-assay potency score (higher = more potent),CYLC1,-0.0997
TTCTTCTGAAAGCTTTAGGAGG,sensor-assay potency score (higher = more potent),CYP20A1,-0.987
TGAATCTTTCTTAGCATCCTTT,sensor-assay potency score (higher = more potent),CYLC1,-0.674
TATCATACTGTCTTCTAGGATC,sensor-assay potency score (higher = more potent),CYP20A1,-0.814
TTGACTTCTTGGATTGTTCATT,sensor-assay potency score (higher = more potent),CYLC1,-0.552
TTCATCATCAAACCGATCTGGA,sensor-assay potency score (higher = more potent),CYP20A1,-0.00182
TTTCTTGTCATCTTTCTTGACA,sensor-assay potency score (higher = more potent),CYLC1,-0.649
TTTTGAACTTCTTCAGAGGTGG,sensor-assay potency score (higher = more potent),CYP20A1,0.0133
TCCTTCAATATCTTGAAGCTGG,sensor-assay potency score (higher = more potent),CYP20A1,-0.788
TTGAATTTGCAGATGTGCCATC,sensor-assay potency score (higher = more potent),CYLC1,-0.566
TATCTTTTTGTGAACAATTTTT,sensor-assay potency score (higher = more potent),CYLC1,-1.47
TTTATCATTTGTACCTCTCTGG,sensor-assay potency score (higher = more potent),CYLC1,0.594
TTGATTTATCATTTGTACCTCT,sensor-assay potency score (higher = more potent),CYLC1,0.236
TTGGTTGTCATACAAAACAGAG,sensor-assay potency score (higher = more potent),CYP2E1,-1.2
TTCAGTATCTGAACCTTTGATT,sensor-assay potency score (higher = more potent),CYLC1,-0.393
TCCTTGTCTGACAAGATGCTCC,sensor-assay potency score (higher = more potent),CYP4A22,-1.35
TTTGAGCAGCCACTGCCTGTGC,sensor-assay potency score (higher = more potent),CYP4A11,-0.428
TTCTGTAGTTGAGCCTTCCTCA,sensor-assay potency score (higher = more potent),CYP4A22,0.294
TATTCTTCAATTCCAACTGGAA,sensor-assay potency score (higher = more potent),CYP2E1,-0.685
TGTGCAGGTAGAGCTGAACTGC,sensor-assay potency score (higher = more potent),CYP4A11,-1.37
TCAGTTGGATCACTTGGTCTGT,sensor-assay potency score (higher = more potent),CYP4A22,-0.279
TTATTAAAAATGATTCCCCTGT,sensor-assay potency score (higher = more potent),CYP2E1,0.074
TTTGGATTTCAACACAAGTCGT,sensor-assay potency score (higher = more potent),CYP4A22,-1.17
AATAAGGACAGGCACTTGGGAA,sensor-assay potency score (higher = more potent),CYP4A22,-1.26
TGTCATACAAAACAGAGTCCAG,sensor-assay potency score (higher = more potent),CYP2E1,-0.481
ATCATTGTAGTCAAAATGCTTG,sensor-assay potency score (higher = more potent),CYP2E1,-1.07
TTTCTGAATCCGTTGTAGCTCC,sensor-assay potency score (higher = more potent),CYP4A11,-0.368
TGTCCTTCCAGGTAGGTCCATT,sensor-assay potency score (higher = more potent),CYP2E1,-0.826
AAAGGGTCAAACACCTCTGGGT,sensor-assay potency score (higher = more potent),CYP4A11,-0.324
TTAATGCACATGGTGGTGTAGG,sensor-assay potency score (higher = more potent),CYP4A22,-1.01
TACAGCGTGAACACCGGCCCGA,sensor-assay potency score (higher = more potent),CYP2E1,-0.641
AACACAAGTCGTGCAATGGGGA,sensor-assay potency score (higher = more potent),CYP4A11,-1.18
TGAGCTCTCTTCCAATGCCTGG,sensor-assay potency score (higher = more potent),CYP4A22,-1.4
TGTCTGACAAGATGCTCCCATT,sensor-assay potency score (higher = more potent),CYP4A22,-1.67
TTGAAATAGTCACTGTACTTGA,sensor-assay potency score (higher = more potent),CYP2E1,-0.183
TAGAGGATCCAGGAGATCCCAC,sensor-assay potency score (higher = more potent),CYP4A22,-1.33
